FAS TE block = inhibitors of human fatty acid synthase thioesterase domain; P49327; recombinant FAS-TE, OMFH fluorogenic substrate, fluorescence endpoint; inhibition, % at 15 µM; 360,000 tested, 0.67% active; AID 602261;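 active = compounds whose normalised, plate-corrected inhibition of enzyme fluorescence in the single-dose primary screen is 50% or more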;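 also: 0% = DMSO with enzyme and 100% = substrate without enzyme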
NadD block = blocks S. aureus nicotinate mononucleotide adenylyltransferase; 360,000 tested, 0.78% active; inhibition, % at 20 µM; purified NadD enzyme, colorimetric absorbance read-out; in the data active = inhibition above about 26%
NR3A LBD binder = NR3A (human) ligand-binding domain modulation. NR3A LBD differential scanning fluorimetry, Tm shift; 0% = protein alone, 100% = glycine-bound protein. Tm shift relative to glycine control, % at 25 µM. 340,000 tested, 2.5% active;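 active = melting temperature shift of at least 10% of the positive control shift, at one fixed dose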
rCAG RNA binder = molecules binding r(CAG) RNA repeats. r(CAG) RNA repeat, TO-PRO-1 dye displacement fluorescence. inhibition, % at 3 µM. 370,000 tested, 1.3% active. AID 651821;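 active = inhibition above the plate cutoff, the mean of all test compounds on that plate plus 3 SD, cut at about 35% in these data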;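 also: 0% = DMSO alone and 100% = 100 µM mitoxantrone as full dye displacement; higher means more dye released from RNA so lower well fluorescence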
FAS-TE conf = FAS thioesterase (human) inhibition, confirmation | recombinant FAS-TE, OMFH fluorogenic substrate, fluorescence | 2,300 tested, 45% active | inhibition, % at 15 µM | shares compounds with FAS TE block;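 active = compounds inhibiting the enzyme by at least 50% at 15 µM in any one of the replicates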;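 also: 0% = enzyme with DMSO only and 100% = wells lacking enzyme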
Numbers without * were called inactive. A selection: hits, their analogues and other compounds. The true share with any hit is near 4.3%.

What do the screens show for `C[C@@]12C(=O)Nc3ccccc3C(=O)N1[C@H]1c3cc(Br)ccc3OC[C@@H]1[C@@H]2c1ccccc1`?
FAS TE block: 92*; NadD block: 9; NR3A LBD binder: -1; rCAG RNA binder: 14; FAS-TE conf: 47*

What do the screens show for `CC(C)C(NC(=O)C12CC3CC(CC(C3)C1)C2)C(=O)N/N=C/C1=C(N2CCOCC2)C(=C\c2ccc([N+](=O)[O-])cc2)/CC1` (stereo unspecified)?
FAS TE block: 79*; NadD block: 32*; NR3A LBD binder: -1; rCAG RNA binder: 4; FAS-TE conf: 7

How did CCOc1ccccc1Nc1nnc(SCC(=O)Nc2ccc3[nH]c(=O)[nH]c3c2)s1 do in these assays?
FAS TE block: 1; NadD block: 9; NR3A LBD binder: -2; rCAG RNA binder: 12

How did COc1cc2c(cc1OC)[C@@H](NC(=O)c1ccncc1)[C@H](C)[C@H]2c1ccccc1 do in these assays?
rCAG RNA binder: 3

How did O=C(Cn1c(=O)c2sccc2n(Cc2cccc([N+](=O)[O-])c2)c1=O)NCCc1ccccc1 do in these assays?
FAS TE block: 57*; NadD block: -1; NR3A LBD binder: -8; rCAG RNA binder: -1; FAS-TE conf: 63*

How did O=C(NCc1ccco1)C1CCCN(c2ncccn2)C1 (stereo unspecified) do in these assays?
rCAG RNA binder: 1

What do the screens show for `COCCN=c1scc(-c2ccc3c(c2)NC(=O)CO3)n1/N=C(\C)c1ccc(O)cc1`?
FAS TE block: 8; NadD block: 1; NR3A LBD binder: -1; rCAG RNA binder: 2

Results for CC(C)c1ccccc1NC(=O)COC(=O)c1cc([N+](=O)[O-])ccc1N1CCOCC1 ?
FAS TE block: 74*; NadD block: -5; NR3A LBD binder: -3; rCAG RNA binder: -1; FAS-TE conf: 65*

How did C[C@]12C(=O)N(c3ccc(Cl)cc3)C(=O)N1[C@@H]1c3ccccc3OC[C@@H]1[C@H]2c1ccccc1 do in these assays?
FAS TE block: 55*; NadD block: 5; NR3A LBD binder: 2; rCAG RNA binder: 3; FAS-TE conf: 32

What do the screens show for `CCOC(=O)c1cccc(NC(=O)CCNS(=O)(=O)c2cc(Br)cnc2N)c1`?
FAS TE block: 4; NadD block: -6; NR3A LBD binder: -10; rCAG RNA binder: 4

How did O=C(Cn1cc([N+](=O)[O-])cn1)N1CCc2ccccc2C1 do in these assays?
FAS TE block: 56*; NadD block: -7; NR3A LBD binder: -1; rCAG RNA binder: -1; FAS-TE conf: 58*

What do the screens show for `CNC(=S)N(Cc1ccc(OC)cc1)C1CC(=O)N(c2ccc(Cl)cc2)C1=O` (stereo unspecified)?
FAS TE block: 62*; NadD block: -4; NR3A LBD binder: 32*; rCAG RNA binder: 12; FAS-TE conf: 70*

What do the screens show for `N#Cc1sc2nc(-c3cccs3)cc(-c3ccc(Cl)cc3)c2c1N`?
FAS TE block: 13; NadD block: 0; NR3A LBD binder: 2; rCAG RNA binder: 12

What do the screens show for `O=C(NC1CCCCN(Cc2ccc(Cl)cc2)C1=O)c1ccccc1` (stereo unspecified)?
rCAG RNA binder: 7

How did CC(C)(C)c1cc(Br)c(O)c(N=Nc2ccc(S(=O)(=O)N3CCOCC3)cc2)c1 do in these assays?
FAS TE block: 84*; NadD block: 25; NR3A LBD binder: -5; rCAG RNA binder: 8; FAS-TE conf: 49*

How did CCc1cccc(NC(=O)COC(=O)c2cc([N+](=O)[O-])ccc2N2CCOCC2)c1 do in these assays?
FAS TE block: 87*; NadD block: -11; NR3A LBD binder: -5; rCAG RNA binder: 3; FAS-TE conf: 89*

Results for O=S1(=O)C=CCN1Cc1cn(Cc2ccc(F)cc2)nn1 ?
rCAG RNA binder: 1

Results for O=Cc1ccc(-c2cccc([N+](=O)[O-])c2)o1 ?
FAS TE block: 2; NadD block: -1; NR3A LBD binder: -2; rCAG RNA binder: -2

Results for O=C(c1ccc2c(c1)OCO2)N1CCC2(CC1)Oc1ccc(F)cc1C(=O)C21CC(c2ccccc2)=NO1 (stereo unspecified) ?
FAS TE block: 67*; NadD block: 9; NR3A LBD binder: -2; rCAG RNA binder: 8; FAS-TE conf: 19

How did CCc1nnc(NC(=O)CCN2C(=O)c3ccccc3C2=O)s1 do in these assays?
FAS TE block: -8; NadD block: 12; NR3A LBD binder: -2; rCAG RNA binder: -3

What do the screens show for `CC(C)C[C@H](NC(=O)c1nc[nH]c1C(=O)NC1CCN(C(=O)OC(C)(C)C)CC1)C(=O)OCc1ccccc1`?
FAS TE block: 58*; NadD block: 10; NR3A LBD binder: 0; rCAG RNA binder: 7; FAS-TE conf: 61*

Results for CCOC1=C2[C@H](c3ccccc3)N(S(=O)(=O)c3ccc(C)cc3)C(C(C)(C)C)[C@H]2C(C#N)(C#N)C(C#N)(C#N)C1 (stereo partly specified) ?
FAS TE block: 78*; NadD block: 34*; rCAG RNA binder: 24; FAS-TE conf: 12

Results for CCOC(=O)[C@@]12CCCC3=C1N(CCC3)C(=O)[C@H]2CC(=O)NCCCCc1ccccc1 ?
rCAG RNA binder: -3

What do the screens show for `COc1ccc(-c2csc(N3C(=O)C4C5c6ccccc6C(c6ccccc65)C4C3=O)n2)cc1` (stereo unspecified)?
FAS TE block: 63*; NadD block: 7; NR3A LBD binder: 1; rCAG RNA binder: -1; FAS-TE conf: 34

How did C[C@@]12C(=O)Nc3ccc(Cl)cc3C(=O)N1[C@H]1c3cc(Br)ccc3OC[C@@H]1[C@@H]2c1ccccc1 do in these assays?
FAS TE block: 91*; NadD block: 5; NR3A LBD binder: -3; rCAG RNA binder: 16; FAS-TE conf: 33

How did Cc1c(C(c2cccc([N+](=O)[O-])c2O)c2c(C)n(C)n(-c3ccccc3)c2=O)c(=O)n(-c2ccccc2)n1C do in these assays?
FAS TE block: -4; NadD block: 8; NR3A LBD binder: 3; rCAG RNA binder: 4

What do the screens show for `CCCCNS(=O)(=O)CCNCc1ccc(OC)cc1`?
FAS TE block: -11; NadD block: -1; NR3A LBD binder: 1; rCAG RNA binder: 3

What do the screens show for `O=C1C2C3CCCC3=C3CCCC3C2C(=O)N1c1cccc(Cl)c1` (stereo unspecified)?
FAS TE block: 9; NadD block: -3; NR3A LBD binder: -2; rCAG RNA binder: 5

What do the screens show for `C[C@@]12C(=O)N(c3ccc(Br)cc3)C(=O)N1[C@@H]1c3ccccc3OC[C@@H]1[C@H]2c1ccccc1`?
FAS TE block: 61*; NadD block: 5; NR3A LBD binder: 1; rCAG RNA binder: 4; FAS-TE conf: 24

Results for Cc1nn(-c2ccccc2)c(C)c1/C=N\NC(=O)CSc1nc2ccccc2n1Cc1ccc(Cl)cc1 ?
rCAG RNA binder: 9

Results for COC(=O)C1CCCN(C(=O)C2CCN(S(=O)(=O)c3ccccc3[N+](=O)[O-])CC2)C1 (stereo unspecified) ?
rCAG RNA binder: 5

What do the screens show for `Cc1cc(NC(=O)/C=C/c2ccccc2Cl)no1`?
FAS TE block: -12; NadD block: -5; NR3A LBD binder: 0; rCAG RNA binder: 2

What do the screens show for `O=[N+]([O-])c1ccc(CSc2ccc(S(=O)(=O)N3CCOCC3)cn2)cc1`?
FAS TE block: 53*; NadD block: -5; NR3A LBD binder: 2; rCAG RNA binder: 5; FAS-TE conf: 55*

Results for COc1ccc(S(=O)(=O)N2CCOCC2)cc1NC(=O)c1cccc2c(=O)c(C)c(-c3ccccc3)oc12 ?
FAS TE block: 93*; NadD block: 15; NR3A LBD binder: -2; rCAG RNA binder: 4; FAS-TE conf: 27

Assay outcomes: PubChem, several laboratories
